Screening results from PubChem BioAssay.
This is a sample that favours compounds with a hit; in the whole collection about 2.9% have one here.
DRD3 antagonist: D3 dopamine receptor (human) antagonism | P35462 | D3R cells, DiscoveRx beta-arrestin luminescence, antagonist mode; active compounds read low | max response, negative = inhibition, % | 2.5% of 360,000 active | AID 652054; in the data active = max response below about -50%; inconclusive = no clear call, values can overlap the other calls; note: % is set by controls: 0 for no effect and ±100 for the full control effect
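Cells expressing the human receptor were seeded at 1500 cells/well, incubated overnight at 37 degrees C in 5% CO2, then exposed to library compounds with dopamine controls for 90 minutes at 37 degrees C before luminescent detection.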
TRPML1 ag: agonists of human TRPML1 channel; Q9GZU1; 0.12% of 410,000 active; activation, % (concentration not given with the values); TRPML1-expressing cells, Ca2+ dye fluorescence, FDSS; AID 624414; in the data active = activation above about 50%; inconclusive = mostly about 30% to 49%; note: 0% is about no effect
Target sequence (Q9GZU1 whole entry, looked up): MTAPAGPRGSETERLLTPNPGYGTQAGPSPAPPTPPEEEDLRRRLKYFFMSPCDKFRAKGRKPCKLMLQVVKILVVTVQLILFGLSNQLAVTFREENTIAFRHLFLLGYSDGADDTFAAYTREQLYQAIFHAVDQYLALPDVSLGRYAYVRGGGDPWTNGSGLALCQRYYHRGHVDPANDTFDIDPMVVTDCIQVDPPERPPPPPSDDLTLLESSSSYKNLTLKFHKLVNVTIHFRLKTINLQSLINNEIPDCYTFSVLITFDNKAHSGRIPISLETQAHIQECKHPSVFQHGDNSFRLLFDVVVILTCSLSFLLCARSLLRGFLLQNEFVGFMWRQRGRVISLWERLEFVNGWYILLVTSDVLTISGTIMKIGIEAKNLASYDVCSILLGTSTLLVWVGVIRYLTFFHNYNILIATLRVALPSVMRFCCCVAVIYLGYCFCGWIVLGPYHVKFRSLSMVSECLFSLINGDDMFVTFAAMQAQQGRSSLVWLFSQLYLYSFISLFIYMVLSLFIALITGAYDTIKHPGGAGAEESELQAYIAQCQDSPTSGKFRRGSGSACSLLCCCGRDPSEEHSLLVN
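Kinetic FDSS Ca2+ read in Tet-induced TRPML1-DL cells (ABD Ca8 dye plus quencher, 45-90 min RT loading): baseline, then compound, then 110 s agonist window; EC80 agonist 54-4 at 4uM final added afterwards for a 110 s antagonist window.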
TRPML1 blocker: blocks the human TRPML1 channel; 0.02% of 390,000 active; AID 624415; activity change, negative = inhibition, % (test concentration not listed); TRPML1-inducible cells, Ca2+ dye fluorescence, FDSS; active compounds read low; inhibition of EC80 agonist-evoked calcium signal; in the data active = activity change below about -50%; inconclusive = between about -30% and that limit;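 note: stimulus is agonist 54-4 at its EC80 concentration; % is set by controls: 0 for no effect and ±100 for the full control effect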
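Tet-induced TRPML1-DL cells loaded with Ca8 no-wash calcium dye were read kinetically on FDSS. Compound addition was followed by EC80 agonist 54-4 (4 uM final); inhibition was read over 110 s.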
DRD3 agonist: D3 dopamine receptor (human) agonism | P35462 | D3R DiscoveRx beta-arrestin cells, luminescence, 90 min | max activation, % | 0.58% of 410,000 active | AID 652048; in the data active = max activation above about 30%; note: 0% is about no effect
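Agonist-mode cell screen: cells plated at 1500/well and incubated overnight at 37 °C, then exposed to library compounds for 90 min at 37 °C. Detection reagent was added for 30–60 min at room temperature, and luminescence was read.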
Active calls of the source: *.

O=C(CCN1C(=O)COc2ccccc21)NCCN1CCc2ccccc2C1 was read as DRD3 antagonist -62*, TRPML1 ag -1, TRPML1 blocker -7 and DRD3 agonist -33.
`CCOC(=O)C1(CC2CC2)CCN(Cc2cc(Cl)c(O)c(OC)c2)CC1` gave DRD3 antagonist -3, TRPML1 ag 0, TRPML1 blocker 36 and DRD3 agonist -12.
`O=C(O)c1cccc(NC2=C(Cl)C(=O)c3ccccc3C2=O)c1` gave DRD3 antagonist -90*, TRPML1 ag 0, TRPML1 blocker 28 and DRD3 agonist -29.
CC1CCOC2(O1)C(=O)N(CN1CCN(c3cccc(Cl)c3)CC1)c1ccccc12 (stereo not given) was read as DRD3 antagonist -57*, TRPML1 ag 0, TRPML1 blocker 18 and DRD3 agonist -15.
`Cc1ccc2nc3c(c(N)c2c1)CCN3c1ccccc1` gave DRD3 antagonist -77*, TRPML1 ag -1, TRPML1 blocker -14 and DRD3 agonist -6.
For Cn1cnc([N+](=O)[O-])c1S(=O)(=O)Nc1ccccc1 the results were DRD3 antagonist -10, TRPML1 ag 0, TRPML1 blocker 7 and DRD3 agonist -19.
`Cc1nn(-c2cc(N3CCCCC3)ccc2[N+](=O)[O-])c(=O)c2ccccc12` gave DRD3 antagonist inconclusive, TRPML1 ag 1, TRPML1 blocker -7 and DRD3 agonist -19.
Screening CC(=O)OC(C)OC(=O)C(C)c1ccc(-c2ccccc2)c(F)c1 (stereo not given) returned DRD3 agonist 9.
For O=C(NCc1ccc(F)cc1)C(=O)NCC(c1ccco1)S(=O)(=O)c1cccs1 (stereo not given) the results were TRPML1 ag 0, TRPML1 blocker 19 and DRD3 agonist 8.
For Cc1cccc(C(=O)NCN2CCN(c3ccccc3C#N)CC2)c1 the results were DRD3 antagonist -76*, TRPML1 ag -1, TRPML1 blocker -7 and DRD3 agonist -81.
COc1ccc(OCC(=O)NCC(c2ccc(OC)cc2)N2CCOCC2)cc1 (stereo not given) was read as TRPML1 ag 1, TRPML1 blocker -23 and DRD3 agonist -35.
Screening Cn1c(=O)[nH]c(=O)c2c1nc(SCCN1CCOCC1)n2Cc1ccccc1 returned DRD3 antagonist -70*, TRPML1 ag 1, TRPML1 blocker -8 and DRD3 agonist -11.
Screening Cc1ccccc1OCC(=O)N(Cc1ccc(N(C)C)cc1)CC1CCCO1 (stereo not given) returned TRPML1 ag 2, TRPML1 blocker 5 and DRD3 agonist 3.
`Cc1ccc(OCCC(=O)OCC(=O)NCCc2ccccc2)cc1` gave DRD3 antagonist 6, TRPML1 ag 1, TRPML1 blocker -13 and DRD3 agonist -1.
Screening CCCc1nnc(NC(=O)c2nc(S(=O)(=O)Cc3cccc(C)c3)ncc2Cl)s1 returned DRD3 antagonist -68*, TRPML1 ag -1, TRPML1 blocker 4 and DRD3 agonist -8.
For CCc1cc(=O)oc2cc(OC(C)=O)cc(OC(C)=O)c12 the results were DRD3 antagonist -58*, TRPML1 ag 0, TRPML1 blocker -15 and DRD3 agonist 2.
Screening O=C(Nc1ccc(Cl)cc1)C1CCN(c2nc3ccccc3nc2C(F)(F)F)CC1 returned TRPML1 ag 0, TRPML1 blocker -16 and DRD3 agonist 3.
Cc1cc(=O)[nH]c(SCC(=O)c2ccc(O)c(O)c2)n1 was read as DRD3 antagonist -4, TRPML1 ag -1, TRPML1 blocker 8 and DRD3 agonist 31*.
For C[C@@H]1[C@H](c2ccccc2)OCCS(=O)(=O)N1Cc1ccc(Cl)cc1 the results were TRPML1 ag 0.
For O=S(=O)(CS(=O)(=O)c1ccccc1)c1ccccc1 the results were DRD3 antagonist -10, TRPML1 ag -1, TRPML1 blocker -7 and DRD3 agonist -9.
O=C(COc1ccccc1Cl)Nc1ccc2[nH]c(=O)[nH]c2c1 was read as DRD3 antagonist -61*, TRPML1 ag 0, TRPML1 blocker 6 and DRD3 agonist 3.
Screening Cc1c(O)ccoc1=O returned DRD3 antagonist 1 and DRD3 agonist 17.
Screening N#Cc1ccccc1OCCCN1CCC(C(O)(c2ccccc2)c2ccccc2)CC1 returned DRD3 antagonist -96*, TRPML1 ag 4 and DRD3 agonist -18.
